Test results: PubChem BioAssay AID1566 (Sanford-Burnham Center for Chemical Genomics, 2009)
“And” between values parts separate entries of the source, which are not always exact repeats. Equal values may be shown once. Screen size: about 290,000 compounds; about 1,800 (0.62%) were called active. The sample holds actives, similar compounds and a random draw of the others, so the mix is not that of the screen. Rule as the data show it: active = inhibition above about 50%; inactive = the rest. A structure can be active in one record and inactive in another.

Test: NOD2 signaling inhibitors, cell-based, luminescence, uHTS, HEK293 (AID 1566)
Settings: HEK293 NOD2/NF-kB luciferase reporter, at 4 µM, stronger effect = higher value

| SMILES | inhibition |
| --- | --- |
| COc1ccccc1OCCCOc1ccc(/C=C2\SC(=O)NC2=O)cc1OC | 32% (inactive) |
| COc1ccc2[nH]c(C)c(CCNC(=S)Nc3cccc(C)c3)c2c1 | -5.2% (inactive) |
| Cc1nc2sc(C(c3ccc(Cl)cc3)N3CCN(C(=O)c4ccco4)CC3)c(O)n2n1 (stereo unspecified) | 1.9% (inactive) |
| CCOC(=O)c1nc2sc3c(c2c(=O)[nH]1)CCCC3 | 55.1% (active) and 4.8% (inactive) |
| Cc1ccc(C(=O)NNC(=O)CCN2C(=O)C3CCCCC3C2=O)cc1 (stereo unspecified) | 11.6% (inactive) |
| CCn1c(SCC(=O)Nc2nc(-c3ccccc3)cs2)nnc1-c1ccccc1O | 11.1% (inactive) |
| COc1ccc(C(=O)NNC(=O)C(=O)Nc2ccc(C)c(Cl)c2)cc1 | 1.2% (inactive) |
| O=C(NCCn1cccn1)c1ccc(OC2CCN(C(=O)C3CC3)CC2)cc1 | -27.2% (inactive) |
| CCN(CC)c1ccc(/C=N/N2CCN(Cc3ccccc3Cl)CC2)cc1 | 4.7% (inactive) |
| Cc1ccc(OCC(=O)c2cc(C)c(C)cc2C)c([N+](=O)[O-])n1 | 12.2% (inactive) |
| CCCCCc1ccc(-c2ccc(/C=C/C(N)=O)cc2)nc1 | -57.2% (inactive) |
| Cc1ccc(S(=O)(=O)NCCNC(=O)c2ccccc2)cc1 | -8% (inactive) |
| O=c1c(Cl)c(N2CCOCC2)cnn1-c1nc2ccccc2[nH]1 | -110% (inactive) |
| Nc1ncnc2c1ncn2Cc1ccccc1 | 6.4% (inactive) |
| CCOc1ccc(NC(=O)Nc2ccon2)cc1 | -25.3% (inactive) |
| CCn1cc(S(=O)(=O)Nc2cc(C(=O)OC)ccc2C)cn1 | 8.3% (inactive) |
| O=C(Nc1c(F)cc(F)cc1Br)c1cccnc1 | -9.2% (inactive) |
| CN(C)C(=O)C(OC(=O)c1ccc2ccccc2n1)c1ccccc1 (stereo unspecified) | -9.4% (inactive) |
| COc1cc(NC(=O)CCS(=O)(=O)c2ccc3c(c2)n(C)c(=O)c(=O)n3C)cc(OC)c1 | -1.3% (inactive) |
| COc1ccc(-c2nc(CSCC(=O)NCc3ccco3)c(C)o2)cc1 | -2% (inactive) |
| Cc1cc(C(=O)COC(=O)C2CC2)c(C)n1-c1ccc(F)cc1 | 60.3% (active) |
| Cc1oc(-c2ccc(Cl)cc2)nc1CN1CCCC(C(=O)N2CCN(C(=O)c3ccco3)CC2)C1 (stereo unspecified) | 50% (active) |
| Cc1ccc(-c2nc(CS(=O)CC(=O)NCCCN3CCN(Cc4ccccc4)CC3)c(C)o2)cc1 (stereo unspecified) | 28.9% (inactive) |
| COc1ccc(CC(=O)Nc2nc(-c3ccc(F)c(F)c3)cs2)cc1 | 15.8% (inactive) |

| SMILES | inhibition |
| --- | --- |
| O=C(O)CCSc1nc2ccccc2s1 | 65.2% (active) |
| O=S(=O)(c1ccccc1)N1CCC(O)(CSc2ccccc2)CC1 | 28.2% (inactive) |
| Cc1cccc(NC(=O)NCc2ccc3c(c2)cc(C)n3C)c1 | 10.6% (inactive) |
| O=C(c1ccccc1)N1CCN(CCc2ccccn2)CC1 | -11.9% (inactive) |
| CCn1c(=O)n(CC)c2cc(S(=O)(=O)N3CCCCC3)c(C)cc21 | -12.1% (inactive) |
| CCN(CC(=O)Nc1ccc(N2CCOCC2)cc1)C(=O)c1ccc(C#N)cc1 | 0.4% (inactive) |
| COc1ccc(C(=O)Nc2cc(OC)c(Cl)cc2OC)cc1 | 4.7% (inactive) |
| O=C(c1cccc(S(=O)(=O)N2CCCC2)c1)c1cccc(S(=O)(=O)N2CCCC2)c1 | 32.8% (inactive) |
| CN(C)/N=C/C=C1\CC/C(=C\c2ccc(Br)cc2)C1=O | -21.2% (inactive) |
| CC1=NNC(=O)C1C(c1ccccc1)C1C(=O)NN=C1C (stereo unspecified) | 20.3% (inactive) |
| O=C1c2[nH]nc(-c3ccccc3O)c2C(c2cccc(O)c2)N1Cc1ccco1 (stereo unspecified) | 24.7% (inactive) |
| COc1cccc(C(=O)NNC(=O)C(=O)Nc2ccc(C)cc2)c1 | 4.6% (inactive) |
| Cc1ccc(SCC2(O)CCN(S(=O)(=O)c3ccc(Cl)cc3)CC2)cc1 | 17.7% (inactive) |
| Cc1cc(C(=O)NCc2cccs2)ccc1[N+](=O)[O-] | 0.2% (inactive) |
| CC(=O)c1c(C)[nH]c(C(=O)Nc2nc(-c3ccc(Cl)cc3)cs2)c1C | 31.2% (inactive) |
| COc1ccc(-c2cc(=O)oc3c(C)c(OCC(=O)NCC4CCC(C(=O)O)CC4)ccc23)cc1 (stereo unspecified) | 23.3% (inactive) |
| COc1ccc(NC(=O)c2ccc(NCC3CCCO3)c([N+](=O)[O-])c2)cc1 (stereo unspecified) | 13.3% (inactive) |
| CCC(=O)N1CCN(c2nc(C)nc3sc(C)c(C)c23)CC1 | 8.8% (inactive) |
| O=C1c2ccccc2-n2c1nc1ccccc1c2=O | 26.3% (inactive) |
| O=C(NCC1CCCN(C(=O)NCc2ccccc2)C1)c1ccc2c(c1)OCO2 (stereo unspecified) | -0.6% (inactive) |
| O=C(CSc1nnc(-c2ccc(F)cc2)o1)Nc1ccc(S(=O)(=O)N2CCCCCC2)cc1 | -4.4% (inactive) |
| CCn1cc(CNC(=O)c2ccc3nc(Cc4ccccc4F)oc3c2)cn1 | 24.7% (inactive) |
| FC(F)(F)c1cc(-c2ccccc2)nc2ncnn12 | -1.1% (inactive) |
| Cc1ccc(S(=O)(=O)CNC(=O)c2ccccc2)cc1 | 1.3% (inactive) |

| SMILES | inhibition |
| --- | --- |
| CCOC(=O)Cc1ccc(NC(=O)c2ccccc2Br)cc1 | -12.2% (inactive) |
| CC1(C)Cc2c(ccc3ccccc23)C2=C(C(=O)N3CCCC3)C(=O)C(=O)N21 | 52.7% (active) |
| O=c1[nH]c(C2CCCN(S(=O)(=O)c3ccccc3)C2)nc2c1nnn2Cc1ccc2c(c1)OCCO2 (stereo unspecified) | 21.7% (inactive) |
| Nc1nonc1C(=O)N/N=C/c1ccc(Br)o1 | 4.7% (inactive) |
| COc1ccccc1N1CCN(C(=O)CCNS(=O)(=O)c2cc(Br)cnc2N)CC1 | 21% (inactive) |
| Cc1ccc(NC(=O)c2cc(C)n(-c3ccccc3)c2C)cc1 | 52% (active) |
| COc1cc(/C=C2\CC/C(=C\c3cc(OC)c(OC)c(OC)c3)C2=O)cc(OC)c1OC | -18.8% (inactive) |
| Cc1nn(-c2ccc(C(=O)O)cc2)c(C)c1Cl | 11.5% (inactive) |
| O=C(Nc1nc(-c2ccc(-c3ccccc3)cc2)cs1)c1cc([N+](=O)[O-])ccc1N1CCOCC1 | 6% (inactive) |
| COc1ccc(NC(=O)CO/N=C(\C)c2cccs2)cc1 | -10.2% (inactive) |
| C=CCSc1nc2ccccc2n1Cc1nnc(-c2cccs2)o1 | 8.9% (inactive) |
| O=C1CCCN2N=C(SCC(=O)Nc3cccc(C(F)(F)F)c3)SC2=N1 | 58.1% (active) |
| CCc1cccc(C)c1NC(=O)c1ccoc1C | 4.5% (inactive) |
| CC(=O)N1CCN(c2ccc(NC(=S)NC(=O)COc3ccc(C(C)(C)C)cc3)cc2)CC1 | 68.1% (active) |
| O=C(Nc1nc(-c2ccccc2)cs1)c1ccc(N2CCOCC2)c([N+](=O)[O-])c1 | 68.1% (active) |
| O=C(Nc1ccc(N2CCCCC2)cc1)c1cccnc1Cl | -2.2% (inactive) |
| Cc1nc2sccn2c(=O)c1S(=O)(=O)Nc1ccc(N2CCOCC2)c(Cl)c1 | 33.7% (inactive) |
| CC(C)Cc1cc(C(=O)N2CCCC(C(=O)c3cc(F)ccc3F)C2)n(C)n1 (stereo unspecified) | 23.7% (inactive) |
| c1cncc(CNc2ncnc3sccc23)c1 | 21.1% (inactive) |
| Cc1ccc(OCC(=O)NCCCNC(=O)c2ccc(C)nc2)cc1 | 7.3% (inactive) |
| Cc1onc(-c2c(Cl)cccc2Cl)c1C(=O)NC(=S)N1CCOCC1 | 11.9% (inactive) |
| O=C(O)c1ccccc1C(=O)c1ccc(Cl)cc1 | 1% (inactive) |
| CCOC(=O)c1c(C)[nH]c(C)c1C(=O)CSc1nc2ccccc2c(=O)n1-c1ccc(C)cc1 | -12.1% (inactive) |
| COc1ccc(-c2cc(-c3ccc(Cl)cc3)c(C#N)c(SCC(=O)O)n2)cc1 | 62.5% (active) |

| SMILES | inhibition |
| --- | --- |
| COc1cc(NC(=O)COc2ccc(Cl)cc2)ccc1-c1cc2ccccc2oc1=O | 16.1% (inactive) |
| COc1cccc(/C=N/Nc2ccc(S(=O)(=O)O)cc2)c1O | 15.4% (inactive) |
| COc1ccccc1CC(=O)Nc1ccc(NC(=O)c2cccs2)cc1 | -13% (inactive) |
| CCN(CC)CCNC(=O)c1cc(S(=O)(=O)N2CCc3ccccc32)cn1C | 27.1% (inactive) |
| COCCCN=C1NN=C(c2cc(C)n(-c3ccccc3F)c2C)CS1 | -10.1% (inactive) |
| O=C(N/N=C/c1cccc(O)c1)C(=O)N1CCCCCC1 | 8.2% (inactive) |
| Cc1cccc(NC(=O)CSc2ncnc3sc(C)c(C)c23)n1 | 36.5% (inactive) |
| CCC(CNc1cc(OC)cc2cccnc12)NC1CCCCC1 (stereo unspecified) | 74.6% (active) |
| CCCSc1nnc(-c2c[nH]c3ccccc23)n1CC | -33.8% (inactive) |
| CCOC(=O)N1CCN(C(=O)C2CCCN(c3ncnc4c3nc3n4CCCCC3)C2)CC1 (stereo unspecified) | 7.5% (inactive) |
| O=C(CCc1n[nH]c(=O)[nH]c1=O)N/N=C/c1ccco1 | 11.3% (inactive) |
| O=C(Nc1ccc(N2CCCCCC2)cc1)c1ccccc1Cl | -104% (inactive) |
| COc1sc(SC)cc1/C=N/NC(=O)c1ccncc1 | 12.3% (inactive) |
| Clc1ccc(-n2ncc3c(N4CCCC4)ncnc32)cc1 | 17.1% (inactive) |
| Cc1cc(C)c(S(=O)(=O)N2CCCOC2CNC(=O)C(=O)NCc2ccco2)c(C)c1 (stereo unspecified) | 15% (inactive) |
| O=S(=O)(Nc1cc(Sc2cccc3cccnc23)c(O)c2ccccc12)c1ccccc1 | 95.9% (active) |
| Cc1ccc(NC(=O)c2cc3ccccc3oc2=O)cc1S(=O)(=O)N(C)C | 85.6% (active) |
| COc1cc2c(cc1OC)C(COc1ccc([N+](=O)[O-])cc1)N(C(C)=O)CC2 (stereo unspecified) | 60.6% (active) |
| CCCN(CCC)S(=O)(=O)c1ccc(C(=O)NNc2nc(-c3ccccc3)c3cc(Br)ccc3n2)cc1 | -5% (inactive) |
| CCOC(=O)CC1C(=O)NCCN1c1nc2c(C)cccn2c(=O)c1/C=C1\SC(=S)N(C(C)CC)C1=O (stereo unspecified) | 49% (inactive) |
| O=C(O)COc1ccc(-c2nccc(-c3cccs3)n2)cc1 | 55.9% (active) |
| Cc1c(C(=O)N2CCN(c3ccccc3)CC2)sc2ncnc(N3CCN(c4ccccn4)CC3)c12 | 39.4% (inactive) |
| Nc1ccc2c(c1)N=[N+]([O-])c1cc(N)ccc1C2 | 4.2% (inactive) |
| CC(C)(C)c1ccc(-n2ncc3c2CCCC3NC(=O)CCN2CCCCC2=O)cc1 (stereo unspecified) | 17.1% (inactive) |
